{"source": "paper PMC7862700", "about": "“An all-to-all approach to the identification of sequence-specific readers for epigenetic DNA modifications on cytosine”", "assay_in_all_cases": "DAPPL (digital affinity profiling via proximity ligation, sequencing); 10 mM Tris-HCl pH 7.5, 50 mM NaCl, 1 mM DTT, 4% glycerol, room temperature, 30 min; GST-TFs on glutathione beads, 16-mer random dsDNA library, 0.1% formaldehyde crosslink after washing; high values mean tight binding", "key": {"FEV": {"biological_target": "T1, FEV (Homo sapiens, UniProt Q99581 1-238)", "T1 sequence": "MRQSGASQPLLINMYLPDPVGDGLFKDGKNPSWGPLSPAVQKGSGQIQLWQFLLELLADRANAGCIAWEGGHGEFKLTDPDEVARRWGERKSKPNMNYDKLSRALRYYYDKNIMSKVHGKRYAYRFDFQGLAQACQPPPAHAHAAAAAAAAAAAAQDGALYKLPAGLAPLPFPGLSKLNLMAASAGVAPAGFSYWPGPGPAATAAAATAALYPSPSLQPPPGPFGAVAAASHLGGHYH", "conditions": "protein: recombinant; tags: N-terminal GST; dsDNA, one strand shown", "summary_of_the_method": "(§1)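 GST fusions of human transcription factors were expressed in yeast and captured with glutathione beads. Once given DNA barcodes and pooled alongside a tag-only sample, they were incubated for 30 min at room temperature with 200 nmole of a random double-stranded 16-mer DNA library in Tris/NaCl/DTT/glycerol buffer, then washed, crosslinked (0.1% formaldehyde), proximity-ligated, PCR-amplified and sequenced on an Illumina NextSeq500. The binding signal of each hexamer is its read frequency for a factor divided by its frequency for the tag-only sample.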"}, "ETV5": {"biological_target": "ETV5 (Homo sapiens, UniProt P41161 1-510)", "sequence (P41161 whole entry)": "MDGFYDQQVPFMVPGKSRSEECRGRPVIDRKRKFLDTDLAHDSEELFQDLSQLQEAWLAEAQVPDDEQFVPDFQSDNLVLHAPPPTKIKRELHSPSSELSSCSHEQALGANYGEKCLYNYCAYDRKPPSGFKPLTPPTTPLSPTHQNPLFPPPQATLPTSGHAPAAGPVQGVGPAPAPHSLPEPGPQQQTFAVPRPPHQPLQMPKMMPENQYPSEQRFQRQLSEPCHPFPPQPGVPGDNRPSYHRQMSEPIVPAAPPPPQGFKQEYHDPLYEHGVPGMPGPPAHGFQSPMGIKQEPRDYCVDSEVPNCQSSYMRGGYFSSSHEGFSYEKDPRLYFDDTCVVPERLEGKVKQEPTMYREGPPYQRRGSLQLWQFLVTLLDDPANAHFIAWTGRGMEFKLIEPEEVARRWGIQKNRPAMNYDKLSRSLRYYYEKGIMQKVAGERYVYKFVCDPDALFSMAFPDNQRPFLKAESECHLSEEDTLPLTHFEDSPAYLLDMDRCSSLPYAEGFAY", "conditions": "protein: recombinant; tags: N-terminal GST; dsDNA, one strand shown", "summary_of_the_method": "as §1"}, "HSF1": {"biological_target": "HSF1 (Homo sapiens, UniProt Q00613 1-529)", "sequence (Q00613 whole entry)": "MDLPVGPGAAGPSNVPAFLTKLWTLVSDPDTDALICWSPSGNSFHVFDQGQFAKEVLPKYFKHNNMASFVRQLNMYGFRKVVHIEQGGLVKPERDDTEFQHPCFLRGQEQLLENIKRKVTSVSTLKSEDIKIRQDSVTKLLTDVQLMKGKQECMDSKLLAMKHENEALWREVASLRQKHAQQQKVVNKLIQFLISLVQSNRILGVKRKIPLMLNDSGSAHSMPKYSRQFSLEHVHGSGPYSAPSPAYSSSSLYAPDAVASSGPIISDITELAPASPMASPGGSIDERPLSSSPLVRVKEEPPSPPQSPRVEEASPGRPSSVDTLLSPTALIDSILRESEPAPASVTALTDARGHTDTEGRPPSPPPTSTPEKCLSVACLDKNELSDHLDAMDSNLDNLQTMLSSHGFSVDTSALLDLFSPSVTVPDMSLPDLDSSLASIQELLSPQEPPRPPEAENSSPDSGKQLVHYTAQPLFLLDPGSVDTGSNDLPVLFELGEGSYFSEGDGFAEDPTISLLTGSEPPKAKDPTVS", "conditions": "protein: recombinant; tags: N-terminal GST; chain copies: 3; dsDNA, one strand shown", "summary_of_the_method": "as §1"}, "SPIC": {"biological_target": "T2, SPIC (Homo sapiens, UniProt Q8N5J4 1-248)", "T2 sequence": "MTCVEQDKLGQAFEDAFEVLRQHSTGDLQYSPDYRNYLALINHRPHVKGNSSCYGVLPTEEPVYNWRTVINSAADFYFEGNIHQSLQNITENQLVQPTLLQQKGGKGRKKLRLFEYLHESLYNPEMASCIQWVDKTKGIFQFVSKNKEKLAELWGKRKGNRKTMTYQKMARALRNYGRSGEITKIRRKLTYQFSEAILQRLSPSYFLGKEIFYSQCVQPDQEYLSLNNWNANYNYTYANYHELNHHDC", "conditions": "protein: recombinant; tags: N-terminal GST; dsDNA, one strand shown", "summary_of_the_method": "as §1"}, "ELF4": {"biological_target": "ELF4 (Homo sapiens, UniProt Q99607 1-663)", "sequence (Q99607 whole entry)": "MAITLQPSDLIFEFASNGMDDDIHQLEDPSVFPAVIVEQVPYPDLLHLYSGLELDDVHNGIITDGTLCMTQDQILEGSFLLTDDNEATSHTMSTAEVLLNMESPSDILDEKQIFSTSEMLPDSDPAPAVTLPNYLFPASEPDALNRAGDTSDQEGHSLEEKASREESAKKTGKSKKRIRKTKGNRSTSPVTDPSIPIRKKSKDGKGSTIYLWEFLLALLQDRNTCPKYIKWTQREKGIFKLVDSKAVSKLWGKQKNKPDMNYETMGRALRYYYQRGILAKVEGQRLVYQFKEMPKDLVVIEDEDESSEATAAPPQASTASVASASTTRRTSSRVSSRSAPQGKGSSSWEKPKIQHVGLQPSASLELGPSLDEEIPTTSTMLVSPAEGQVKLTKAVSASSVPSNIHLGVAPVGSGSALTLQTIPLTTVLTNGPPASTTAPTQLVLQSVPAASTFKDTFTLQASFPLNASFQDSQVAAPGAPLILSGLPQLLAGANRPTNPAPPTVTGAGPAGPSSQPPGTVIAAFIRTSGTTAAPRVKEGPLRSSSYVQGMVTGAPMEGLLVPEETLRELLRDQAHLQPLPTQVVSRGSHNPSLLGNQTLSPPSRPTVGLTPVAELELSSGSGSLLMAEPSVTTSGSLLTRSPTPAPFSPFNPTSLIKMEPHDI", "conditions": "protein: recombinant; tags: N-terminal GST; dsDNA, one strand shown", "summary_of_the_method": "as §1"}, "ELK4": {"biological_target": "T3, ELK4 (Homo sapiens, UniProt P28324-2 1-405)", "T3 sequence": "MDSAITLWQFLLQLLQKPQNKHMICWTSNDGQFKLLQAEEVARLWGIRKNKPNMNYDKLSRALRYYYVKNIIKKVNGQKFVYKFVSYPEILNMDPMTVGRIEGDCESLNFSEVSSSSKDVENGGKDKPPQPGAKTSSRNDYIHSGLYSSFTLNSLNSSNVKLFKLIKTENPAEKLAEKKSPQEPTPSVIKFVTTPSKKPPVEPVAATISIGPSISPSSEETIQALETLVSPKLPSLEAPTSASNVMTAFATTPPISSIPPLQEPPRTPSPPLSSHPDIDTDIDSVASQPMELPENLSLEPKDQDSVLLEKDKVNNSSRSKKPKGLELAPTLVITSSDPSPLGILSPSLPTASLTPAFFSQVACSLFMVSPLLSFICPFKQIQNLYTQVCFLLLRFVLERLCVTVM", "conditions": "protein: recombinant; tags: N-terminal GST; dsDNA, one strand shown", "summary_of_the_method": "as §1"}, "ETV2": {"biological_target": "T4, ETV2 (Homo sapiens, UniProt O00321 1-342)", "T4 sequence": "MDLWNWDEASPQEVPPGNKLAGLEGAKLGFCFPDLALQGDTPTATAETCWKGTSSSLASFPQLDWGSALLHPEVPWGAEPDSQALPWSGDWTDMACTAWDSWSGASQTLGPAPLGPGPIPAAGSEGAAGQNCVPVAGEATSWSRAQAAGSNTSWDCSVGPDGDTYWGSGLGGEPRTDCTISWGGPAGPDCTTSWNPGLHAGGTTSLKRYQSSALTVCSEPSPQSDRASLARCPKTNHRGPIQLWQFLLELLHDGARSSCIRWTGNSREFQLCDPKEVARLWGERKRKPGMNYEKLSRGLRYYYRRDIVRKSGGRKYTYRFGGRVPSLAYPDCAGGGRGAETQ", "conditions": "protein: recombinant; tags: N-terminal GST; dsDNA, one strand shown", "summary_of_the_method": "as §1"}, "ELF3": {"biological_target": "T5, ELF3 (Homo sapiens, UniProt P78545 1-371)", "T5 sequence": "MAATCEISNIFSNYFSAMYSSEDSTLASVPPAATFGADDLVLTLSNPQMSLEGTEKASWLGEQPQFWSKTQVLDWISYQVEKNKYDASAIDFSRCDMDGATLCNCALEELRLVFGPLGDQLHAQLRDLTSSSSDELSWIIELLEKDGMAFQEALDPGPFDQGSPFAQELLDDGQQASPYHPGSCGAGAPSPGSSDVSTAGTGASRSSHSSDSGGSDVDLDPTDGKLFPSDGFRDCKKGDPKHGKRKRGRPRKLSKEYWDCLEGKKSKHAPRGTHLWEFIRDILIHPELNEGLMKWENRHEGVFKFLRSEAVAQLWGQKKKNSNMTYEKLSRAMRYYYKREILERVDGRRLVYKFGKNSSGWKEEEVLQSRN", "conditions": "protein: recombinant; tags: N-terminal GST; dsDNA, one strand shown", "summary_of_the_method": "as §1"}, "CRX": {"biological_target": "CRX (Homo sapiens, UniProt O43186 1-299)", "sequence (O43186 whole entry)": "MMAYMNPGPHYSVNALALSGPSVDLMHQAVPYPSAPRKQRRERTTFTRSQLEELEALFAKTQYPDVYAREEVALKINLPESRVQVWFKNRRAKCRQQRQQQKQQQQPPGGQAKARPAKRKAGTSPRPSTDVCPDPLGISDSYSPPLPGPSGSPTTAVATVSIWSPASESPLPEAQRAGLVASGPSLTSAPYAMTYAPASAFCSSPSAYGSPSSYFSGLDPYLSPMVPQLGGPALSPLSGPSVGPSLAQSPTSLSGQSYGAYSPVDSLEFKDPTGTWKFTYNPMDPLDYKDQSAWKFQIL", "conditions": "protein: recombinant; tags: N-terminal GST; dsDNA, one strand shown", "summary_of_the_method": "as §1"}, "ETV1": {"biological_target": "ETV1 (Homo sapiens, UniProt P50549 1-477)", "sequence (P50549 whole entry)": "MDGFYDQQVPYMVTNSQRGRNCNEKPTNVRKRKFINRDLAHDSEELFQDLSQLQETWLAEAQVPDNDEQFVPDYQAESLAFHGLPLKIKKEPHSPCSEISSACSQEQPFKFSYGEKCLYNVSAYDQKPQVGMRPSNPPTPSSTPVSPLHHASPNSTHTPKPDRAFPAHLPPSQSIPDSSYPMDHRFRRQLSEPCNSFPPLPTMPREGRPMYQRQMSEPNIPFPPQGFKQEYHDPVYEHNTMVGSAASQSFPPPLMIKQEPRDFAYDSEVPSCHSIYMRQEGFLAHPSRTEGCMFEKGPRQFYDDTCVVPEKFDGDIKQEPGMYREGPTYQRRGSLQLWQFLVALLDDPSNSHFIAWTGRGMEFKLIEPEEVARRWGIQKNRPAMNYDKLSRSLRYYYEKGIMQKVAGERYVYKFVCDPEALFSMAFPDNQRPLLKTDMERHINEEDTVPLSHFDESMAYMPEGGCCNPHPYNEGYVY", "conditions": "protein: recombinant; tags: N-terminal GST; dsDNA, one strand shown", "summary_of_the_method": "as §1"}}}
{"sequence": "ATCTTC", "values": [{"measurement": "binding signal", "setting": "FEV", "value": "1.39 fold enrichment (6-mer frequency, TF over GST control)"}, {"measurement": "binding signal", "setting": "ETV5", "value": "1.6 fold enrichment (6-mer frequency, TF over GST control)"}, {"measurement": "binding signal", "setting": "HSF1", "value": "2.15 fold enrichment (6-mer frequency, TF over GST control)"}, {"measurement": "binding signal", "setting": "SPIC", "value": "1.49 fold enrichment (6-mer frequency, TF over GST control)"}, {"measurement": "binding signal", "setting": "ELF4", "value": "1.31 fold enrichment (6-mer frequency, TF over GST control)"}, {"measurement": "binding signal", "setting": "ELK4", "value": "1.56 fold enrichment (6-mer frequency, TF over GST control)"}, {"measurement": "binding signal", "setting": "ETV2", "value": "1.75 fold enrichment (6-mer frequency, TF over GST control)"}, {"measurement": "binding signal", "setting": "ELF3", "value": "1.69 fold enrichment (6-mer frequency, TF over GST control)"}, {"measurement": "binding signal", "setting": "CRX", "value": "1.98 fold enrichment (6-mer frequency, TF over GST control)"}, {"measurement": "binding signal", "setting": "ETV1", "value": "1.63 fold enrichment (6-mer frequency, TF over GST control)"}]}
